Assay results reported in PubChem BioAssay AID1671202 (University of Kansas High Throughput Screening Laboratory, 2021).
Where “and” joins values, the source holds several entries; their conditions need not be identical. Equal entries are not always repeated. Hit rate of the full screen: of about 190,000 compounds, about 6,900 (3.6%) were called active. Rule as the data show it: active = inhibition above about 50%; inactive = the rest. Only a selection was taken, and actives are over-represented in it overall. The source holds several records for some structures; these can differ, active in one and inactive in another.

These molecules were tested against Huntingtin (Homo sapiens) (UniProt P42858) (assay: mutant huntingtin-calmodulin interaction inhibitors – biochemical, AlphaScreen, primary screen (AID 1671202;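 also: 0% = both proteins with DMSO and 100% = one protein alone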)). Conditions: AlphaScreen His-mHTT/GST-CaM binding, luminescence; at 15 µM, stronger effect = higher value.
Huntingtin (Homo sapiens), sequence (P42858 whole entry, looked up, stated change not applied): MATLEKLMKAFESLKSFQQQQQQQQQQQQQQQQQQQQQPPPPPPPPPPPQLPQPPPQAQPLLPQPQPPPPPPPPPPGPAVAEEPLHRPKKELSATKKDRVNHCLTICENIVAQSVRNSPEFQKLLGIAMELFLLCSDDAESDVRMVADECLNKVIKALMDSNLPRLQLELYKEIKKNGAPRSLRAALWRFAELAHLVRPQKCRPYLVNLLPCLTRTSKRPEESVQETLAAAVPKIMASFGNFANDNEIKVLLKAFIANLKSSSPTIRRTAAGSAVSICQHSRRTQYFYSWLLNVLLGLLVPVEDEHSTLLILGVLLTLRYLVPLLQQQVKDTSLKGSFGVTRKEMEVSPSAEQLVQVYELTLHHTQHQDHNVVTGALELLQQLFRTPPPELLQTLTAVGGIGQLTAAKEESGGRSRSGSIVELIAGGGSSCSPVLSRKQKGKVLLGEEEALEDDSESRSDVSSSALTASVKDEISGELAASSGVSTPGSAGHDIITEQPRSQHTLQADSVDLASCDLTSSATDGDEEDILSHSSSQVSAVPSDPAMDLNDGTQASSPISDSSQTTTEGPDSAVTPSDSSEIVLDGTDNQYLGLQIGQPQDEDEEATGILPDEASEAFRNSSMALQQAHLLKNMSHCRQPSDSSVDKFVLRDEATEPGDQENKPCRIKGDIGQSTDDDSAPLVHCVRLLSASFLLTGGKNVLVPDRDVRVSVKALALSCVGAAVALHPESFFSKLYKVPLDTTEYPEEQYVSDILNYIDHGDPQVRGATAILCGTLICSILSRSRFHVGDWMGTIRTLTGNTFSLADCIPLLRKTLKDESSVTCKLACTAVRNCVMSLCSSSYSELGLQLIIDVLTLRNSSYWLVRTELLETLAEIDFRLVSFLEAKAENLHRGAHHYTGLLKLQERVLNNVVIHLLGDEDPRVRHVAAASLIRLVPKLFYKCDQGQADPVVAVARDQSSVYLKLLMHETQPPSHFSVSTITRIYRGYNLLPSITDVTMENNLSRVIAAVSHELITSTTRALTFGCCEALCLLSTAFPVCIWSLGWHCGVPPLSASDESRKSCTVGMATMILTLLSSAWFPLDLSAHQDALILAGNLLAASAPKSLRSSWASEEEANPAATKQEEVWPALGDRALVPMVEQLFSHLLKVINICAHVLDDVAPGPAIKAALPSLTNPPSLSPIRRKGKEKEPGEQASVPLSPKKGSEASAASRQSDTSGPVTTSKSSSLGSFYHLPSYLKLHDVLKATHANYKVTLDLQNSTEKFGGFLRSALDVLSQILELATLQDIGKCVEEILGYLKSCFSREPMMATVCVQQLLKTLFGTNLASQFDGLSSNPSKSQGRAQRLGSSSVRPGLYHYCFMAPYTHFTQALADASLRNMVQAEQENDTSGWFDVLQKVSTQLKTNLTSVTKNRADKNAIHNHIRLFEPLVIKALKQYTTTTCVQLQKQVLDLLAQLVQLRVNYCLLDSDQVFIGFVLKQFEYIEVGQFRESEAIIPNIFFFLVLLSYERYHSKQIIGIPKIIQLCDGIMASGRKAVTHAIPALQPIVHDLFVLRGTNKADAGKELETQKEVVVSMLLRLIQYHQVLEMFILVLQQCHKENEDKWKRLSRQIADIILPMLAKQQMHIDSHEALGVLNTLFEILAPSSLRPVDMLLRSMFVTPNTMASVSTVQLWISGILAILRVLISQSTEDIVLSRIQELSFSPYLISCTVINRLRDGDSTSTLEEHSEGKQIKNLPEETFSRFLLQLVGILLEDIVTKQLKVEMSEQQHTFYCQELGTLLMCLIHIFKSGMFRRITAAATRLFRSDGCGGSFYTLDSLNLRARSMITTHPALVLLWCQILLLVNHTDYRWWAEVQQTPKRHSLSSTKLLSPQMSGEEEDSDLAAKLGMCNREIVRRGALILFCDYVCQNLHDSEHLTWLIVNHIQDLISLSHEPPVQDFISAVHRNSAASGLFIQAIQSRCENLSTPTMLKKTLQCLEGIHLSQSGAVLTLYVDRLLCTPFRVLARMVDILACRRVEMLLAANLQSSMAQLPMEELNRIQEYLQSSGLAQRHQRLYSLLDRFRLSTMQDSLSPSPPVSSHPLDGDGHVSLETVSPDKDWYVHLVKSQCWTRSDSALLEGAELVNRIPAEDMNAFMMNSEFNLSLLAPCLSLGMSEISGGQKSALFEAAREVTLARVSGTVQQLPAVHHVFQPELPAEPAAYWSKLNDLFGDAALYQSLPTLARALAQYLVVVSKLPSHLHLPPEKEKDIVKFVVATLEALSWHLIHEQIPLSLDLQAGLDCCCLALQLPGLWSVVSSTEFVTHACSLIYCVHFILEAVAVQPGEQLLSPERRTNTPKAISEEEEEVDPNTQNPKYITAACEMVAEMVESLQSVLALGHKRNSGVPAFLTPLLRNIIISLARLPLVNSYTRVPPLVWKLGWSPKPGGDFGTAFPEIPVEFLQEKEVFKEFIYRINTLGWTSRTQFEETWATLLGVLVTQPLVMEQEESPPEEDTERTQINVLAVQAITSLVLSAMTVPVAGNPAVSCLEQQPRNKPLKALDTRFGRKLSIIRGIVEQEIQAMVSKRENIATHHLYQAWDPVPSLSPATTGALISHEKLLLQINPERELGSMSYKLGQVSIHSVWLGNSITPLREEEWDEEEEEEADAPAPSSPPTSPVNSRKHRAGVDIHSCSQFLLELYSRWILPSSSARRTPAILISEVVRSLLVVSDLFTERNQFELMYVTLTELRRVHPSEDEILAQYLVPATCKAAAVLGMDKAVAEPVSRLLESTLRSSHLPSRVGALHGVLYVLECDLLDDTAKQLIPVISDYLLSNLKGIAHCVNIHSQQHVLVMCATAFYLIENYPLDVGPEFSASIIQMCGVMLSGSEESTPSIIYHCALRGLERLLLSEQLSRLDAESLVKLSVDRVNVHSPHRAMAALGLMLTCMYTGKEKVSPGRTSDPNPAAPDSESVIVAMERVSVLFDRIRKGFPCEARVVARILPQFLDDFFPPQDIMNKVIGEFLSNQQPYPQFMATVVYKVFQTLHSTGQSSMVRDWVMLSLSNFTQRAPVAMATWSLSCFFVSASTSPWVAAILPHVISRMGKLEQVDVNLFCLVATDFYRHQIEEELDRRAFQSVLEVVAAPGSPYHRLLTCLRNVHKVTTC
In the case of `CC1CCCC(Nc2ccc(N3C(=O)CCCC3=O)cc2[N+](=O)[O-])C1C` (centres undefined), the inhibition is reported as 48% (inactive).
`Nc1nc(-c2cc3cc(Br)cc(Br)c3oc2=O)cs1` was tested, and the inhibition was -7% (inactive).
In the case of `O=C(c1ccc(F)cc1)N1CCCC1c1ccccc1F` (centres undefined), the inhibition is reported as -8.08% (inactive).
In the case of `COc1ccc(Br)cc1S(=O)(=O)NCCCn1ccnc1`, the inhibition is reported as -3.1% (inactive).
In the case of `N#Cc1ccc(C2=COC3(CCCN(C(=O)c4ccccc4)C3)C2)cc1` (centres undefined), the inhibition is reported as 2.5% (inactive).
In the case of `Cc1cccc(NC(=O)c2nc(-c3cccc(F)c3)n3c2CCCCC3)n1`, the inhibition is reported as 43.6% (inactive).
In the case of `Cc1cc(C)c(S(=O)(=O)N2CCCC2C(=O)NCCc2csc(C)n2)c(C)c1` (centres undefined), the inhibition is reported as -2.4% (inactive).
For `COc1cc(/C=C2/SC(=O)NC2=O)cc(Br)c1O`, the inhibition was 7% (inactive).
With `CCCCN(C)Cc1c(O)ccc2c1OC(=Cc1cc(OC)c(OC)c(OC)c1)C2=O` the inhibition was -3.1% (inactive).
In the case of `COc1cccc(/C=C(\C#N)c2nc3ccc(C)cc3[nH]2)c1OC`, the inhibition is reported as 6.1% (inactive).
With `COc1ccc(OCc2noc(-c3cccc(F)c3)n2)cc1` the inhibition was -9.7% (inactive).
In the case of `COc1cc(C(=O)Nc2cccc3nsnc23)cc(OC)c1OC`, the inhibition is reported as -8.5% (inactive).
In the case of `COc1ccccc1C(=O)N1CCCC2(C1)Nc1cccnc1NC2=NCc1ccccc1` (centres undefined), the inhibition is reported as 1.03% (inactive).
With `COc1cccc(CC(=O)Nc2cccn3c(C)nnc23)c1` the inhibition was -2.3% (inactive).
In the case of `COc1ccccc1-c1nc(C2CCN(C(=O)C3COc4ccccc4O3)CC2)no1` (centres undefined), the inhibition is reported as 34.9% (inactive).
`O=C1CC[C@@H]2CC3(C[C@@H]4CCN1[C@H]24)Nc1cc([N+](=O)[O-])ccc1NC3=NC1CCCCC1` (some centres undefined) was tested, and the inhibition was 57.5% (active).
In the case of `O=C(CCCn1c2ccccc2c(=O)c2ccccc21)Nc1ccc(C(F)(F)F)cn1`, the inhibition is reported as 23% (inactive).
For `Cc1nc(N=C(N)N)nc2c(C)cccc12`, the inhibition was 25.3% (inactive).
For `COC(C(=O)Nc1ccc(C(C)=O)cc1)c1ccccc1` (centres undefined), the inhibition was -1.7% (inactive).
`CCN(CC)CCNC(=O)C1CCN(c2nnc3ccccn23)CC1` was tested, and the inhibition was 5.6% (inactive).
For `Cn1cccc1CN(C(=O)Nc1ccccc1Cl)C1CC1`, the inhibition was 22% (inactive).
`COc1ccc2oc(=O)c(-c3csc(Nc4cccc(C(C)=O)c4)n3)cc2c1` was tested, and the inhibition was 2% (inactive).
With `CC(=O)Nc1nc(C)c(-c2csc(Nc3ccc(S(N)(=O)=O)cc3)n2)s1` the inhibition was 52.1% (active).
For `CC(Cc1c[nH]c2ccccc12)NC(=O)c1ccncc1` (centres undefined), the inhibition was 2.9% (inactive) and 3% (inactive).
`C=CCn1c(SC(CCO)C(=O)N2CCCCC2)nc2sc3c(c2c1=O)CCCC3` (centres undefined) was tested, and the inhibition was 35.2% (inactive).
With `Clc1ccc(-n2ncc3c(N4CCC5(CC4)OCCO5)ncnc32)cc1` the inhibition was 7% (inactive).
In the case of `COc1ccc([C@@H]2C[C@H](c3ccccc3)Oc3cc(OC)ccc32)cc1`, the inhibition is reported as -9.3% (inactive).
In the case of `CCCCN(CC)C(=O)c1cc(Cl)ccc1OC`, the inhibition is reported as -8.5% (inactive).
For `O=C(NCc1ccc(F)cc1)c1cccc(N2CCNC(c3ccccc3)C2)n1` (centres undefined), the inhibition was 44.2% (inactive).
`N#CCn1cccc1-c1nc(-c2ccncc2)no1` was tested, and the inhibition was 38.7% (inactive).
`Cn1nc(COc2ccc(F)cc2)c2c1CCN(C(=O)Nc1ccc(F)cc1F)C2` was tested, and the inhibition was -2.73% (inactive).
With `O=C(c1ccc(-c2ccsc2)nc1)N1CCCCCC1` the inhibition was -6.2% (inactive).
In the case of `Cc1cc(CNC(=O)CSc2ccncc2)no1`, the inhibition is reported as -14.6% (inactive).
In the case of `O=c1[nH]c2ccc(S(=O)(=O)Nc3ccc(OC(F)(F)F)cc3)cc2o1`, the inhibition is reported as 0% (inactive).
With `COc1cc(OC)c(OC)cc1CN1CCN(c2ccccc2F)CC1` the inhibition was 6.5% (inactive).
In the case of `CCC(C)NC(=O)c1ccc2c(c1)nc1n2CCCC1` (centres undefined), the inhibition is reported as -4.18% (inactive).
In the case of `Cc1ccc(C2=CC(c3ccc(Br)cc3)n3ncnc3N2)cc1` (centres undefined), the inhibition is reported as 7% (inactive).
With `Cn1c(SCc2ccc([N+](=O)[O-])cc2)nnc1-c1cccs1` the inhibition was 4% (inactive).
With `O=[N+]([O-])c1cccc(C=Nc2ccc3nc(-c4cccc(F)c4)oc3c2)c1O` the inhibition was 1% (inactive).
For `C=CCNCCCOc1ccc(Br)cc1C`, the inhibition was 0.1% (inactive).
With `CCOc1ccccc1C1CC(c2ccc(Cl)cc2)Nc2nc(N)nn21` (centres undefined) the inhibition was 54.2% (active).
With `Cn1nc(C(=O)NCc2ccccc2)c2c1CCN(C(=O)c1cccc(F)c1)C2` the inhibition was 64.8% (active).
`Cc1cc(C(=O)N2CC(C(=O)Nc3cccc(NS(C)(=O)=O)c3)C2)no1` was tested, and the inhibition was -19.8% (inactive).
In the case of `COc1cc(CNc2ccc(F)cc2)ccc1OCc1ccccc1`, the inhibition is reported as 55.7% (active).
With `CC1C(=O)N(Cc2cn(CC3CCCCC3)nn2)CCS(=O)(=O)N1Cc1ccc(-c2cccc(N(C)C)c2)cc1` (centres undefined) the inhibition was 65.9% (active).
In the case of `O=C1OC(/C=C/c2cccc(Cl)c2Cl)=NC/1=C\c1coc2ccccc2c1=O`, the inhibition is reported as 6% (inactive).
`N#CC1=C(N)Oc2n[nH]c(C(F)(F)F)c2C1c1cccnc1` (centres undefined) was tested, and the inhibition was -2% (inactive).
For `COc1cccc(Nc2nc(-c3ccc(Cl)cc3)cs2)c1`, the inhibition was 82.2% (active).
In the case of `CCCCC[C@H](C)N1C[C@@H](COCc2ccccc2)Oc2cc(N3CC[C@@H](N(C)C)C3)ccc2S1(=O)=O`, the inhibition is reported as 100% (active).
`CCOCCCNC(=O)N1CCC2(CC1)Nc1cc(F)ccc1-n1cccc12` was tested, and the inhibition was 64.6% (active).
For `CN(C)c1ccc(-c2ccc3nc(C(=O)N4CCCC4)cn3c2)cc1`, the inhibition was 97.2% (active).
In the case of `Cc1ccc(N2C(=O)CC(Nc3ccc(N4CCOCC4)cc3)C2=O)c(Br)c1` (centres undefined), the inhibition is reported as 60.1% (active) and 18.3% (inactive).
With `CCc1ccc(CNC(=O)C2CC(=O)N(c3ccc4c(c3)CCN4C(C)=O)C2)cc1` (centres undefined) the inhibition was -4.01% (inactive).
In the case of `Cc1ccc(S(=O)(=O)Nc2cc(S(=O)(=O)O)c(N)c3c2C(=N)c2ccccc2C3=O)cc1`, the inhibition is reported as 94% (active).
In the case of `CC(=O)NCc1cnn(-c2ccc(C(=O)Nc3ccccc3)cc2)c1`, the inhibition is reported as -1.5% (inactive).
For `COc1ccc(NC(=O)CN2C(=O)C(c3ccccc3)=NC23CCCCCC3)cc1OC`, the inhibition was -0.13% (inactive).
For `CN(CCc1ccccn1)C(=O)C1CCCN(c2cnn(C)c(=O)c2)C1` (centres undefined), the inhibition was -0.11% (inactive).
In the case of `Cc1cccc(C(=O)N2CCc3c(c(-c4nc(Cc5ccccc5)no4)nn3C)C2)c1`, the inhibition is reported as 7.62% (inactive).
With `O=C1C2C(C(=O)N1c1ccccc1[N+](=O)[O-])C1C=CC2C12CC2` (centres undefined) the inhibition was 3% (inactive).
For `O=C(CSc1nnnn1-c1cccc2ccccc12)Nc1ccccc1Cl`, the inhibition was -8.1% (inactive).
For `CCCc1ccc(OCC(=O)c2ccc(O)c(C)c2O)cc1`, the inhibition was 80.4% (active).
`CCOC(=O)C1CCCN(CC(O)COC2CC3CCC2(C)C3(C)C)C1` (centres undefined) was tested, and the inhibition was 6.9% (inactive).
`O=C1C2CC=CCC2C(=O)N1c1ccc(F)c([N+](=O)[O-])c1` (centres undefined) was tested, and the inhibition was -1% (inactive).
For `COc1ccc(NC(=O)c2ccc(OC)c([N+](=O)[O-])c2)cc1Cl`, the inhibition was -0.1% (inactive).
